Results filed as inconclusive are left out. A call without a number means that no potency is given here. Activity calls are given as the source filed them. The call rests on the fitted dose curve; in most records, active means well fitted curve in the direction sought with a large enough effect; inconclusive means small, poorly fitted or top-dose-only effect, or another doubt; inactive means no such curve, though single readings can be large; an effect the other way counts as inactive or inconclusive.

The first experiment is described as follows: High Content Imaging Cell-Based qHTS for Inhibitors of the mTORC1 Signaling Pathway in MEF (Tsc2-/-, p53-/-) Cells (AID 2666).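 Further: percent of cells scored positive for phospho-rpS6 Ser235/236 immunostaining by imaging.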 The following applies: series mostly up to 38.3 µM. The essentials:
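Cells were plated, dosed with compound after 24 hrs, and incubated another 24 hrs at 37 degree Celsius. Fixed cells were immunostained for phospho-rpS6 Ser235/236 and counterstained, and the normalized signal was scored as % active cells against rapamycin and DMSO controls.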
As to `C[C@]12C=CC(=O)C=C1CC[C@@H]1C2=CC[C@]2(C)[C@@H](C(=O)CN3CCN(c4cc(N5CCCC5)nc(N5CCCC5)n4)CC3)CC[C@@H]12`, the Potency entry is “inactive”.
Still for that read-out and setting: for `O=c1[nH]c(=O)c2nc3ccccc3nc2[nH]1` the value was “inactive”; for `CCCn1c(=O)c2c(ncn2C)n(CCC)c1=O`, “inactive”.
For the compound `CC(=O)NNC(=O)N1Cc2ccccc2Oc2ccc(Cl)cc21`, the Potency result is “inactive”.
In the case of `CCSC(=N)N`, the Potency entry was “inactive”.
On to `CCc1ccc2c(-c3cccc(Cl)c3)nc(=O)n(CC)c2n1`, for which the Potency result is “inactive”.
For the compound `O=C(O)C1=CC(=C(c2ccc(O)c(C(=O)O)c2)c2ccc(O)c(C(=O)O)c2)C=CC1=O`, the Potency result is “inactive”.
Regarding `Brc1c(Br)c(Br)c2[nH]cnc2c1Br`, the Potency entry was “inactive”.
On to `NC(Cc1cccc(-c2ccccc2CP(=O)(O)O)c1)C(=O)O` (stereo unspecified), for which the Potency entry is “inactive”.
With `COC(=O)C(C)(N)Cc1ccc(O)cc1` (stereo unspecified), the Potency result is “inactive”.
With `C=CC1(C)CC(=O)C2(O)C(C)(O1)C(OC(C)=O)C(O)C1C(C)(C)CCC(O)C12C` (stereo unspecified), the Potency entry was “inactive”.
In the case of `NCCCCN`, the Potency result was “inactive”.
As for `C[C@@H](NCCc1ccc(O)cc1)[C@@H](O)c1ccc(O)cc1`, the Potency entry was “inactive”.
Turning to `NC1C=CC=C(C(=O)O)C1` (stereo unspecified), the Potency entry is “inactive”.
As to `CCCN(CCc1ccccc1)C1CCc2c(O)cccc2C1` (stereo unspecified), the Potency result is “inactive”.
For the compound `CC1C(=O)N(C)C(=O)c2nc[nH]c21` (stereo unspecified), the Potency entry was “inactive”.
On the same count and under the same terms, the same measure for `c1ccc(C(NCc2cccnc2)(c2ccccc2)c2ccccc2)cc1`: “inactive”.
Same read-out and setting: the same measure for `CN(C)CCCc1cc(C(=O)Nc2ccc(-c3ccncc3)cc2)ccc1O`: “inactive”.
For the compound `O=C(O)Cc1ccc(O)c(O)c1`, the Potency result was “inactive”.
Still for that read-out and setting: the same measure for `CC1CCN=C(N)S1` (stereo unspecified): “inactive”.

Another experiment in a line: High Content Imaging Cell-Based qHTS for Inhibitors of the mTORC1 Signaling Pathway in MEF Cells (AID 2667).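 Further: Tsc2-/- p53-/- MEFs stably re-expressing wild-type Tsc2 exposed 24 h.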 The following applies: series mostly up to 38.3 µM. The essentials:
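Immunofluorescence for rpS6 phosphorylation in MEFs of Tsc2-/-, p53-/- background rescued with WT Tsc2. Compound exposure lasted 24 hrs. Inhibition was scored against rapamycin-treated control wells.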
On to `O=C(O)C1CN(CCCP(=O)(O)O)CCN1` (stereo unspecified), for which the Potency entry was “inactive”.
Still for that read-out and setting: the same measure for `CCCC(=O)NCCc1c2n(c3ccc(OC)cc13)CCCc1ccccc1-2`: “inactive”; for `CN(C)C(=O)/N=N/C(=O)N(C)C`: “inactive”.
Consider `C[C@H]1CC2C3CCC4=CC(=O)C=C[C@]4(C)[C@@]3(Cl)[C@@H](O)C[C@]2(C)[C@@]1(O)C(=O)CO` (stereo partly specified), for which the Potency result is “inactive”.
On to `OC[C@H]1O[C@H](n2cnc3c(N[C@H]4CCC[C@@H]4O)ncnc32)[C@H](O)[C@@H]1O`, for which the Potency result was “inactive”.
Regarding `Cc1cccc(C)c1OCC(N)C(C)C` (stereo unspecified), the Potency entry was “inactive”.
Same read-out and setting: for `N[C@H](C(=O)O)[C@H](Cc1ccccc1)C(=O)O` the value was “inactive”; for `O=c1onc2cnc3ccccc3n12`, “inactive”; for `C=CCn1c(=O)c2c(nc(-c3ccc(S(=O)(=O)O)cc3)n2C)n(C)c1=O`, “inactive”.
Consider `O=C(O)c1cccnc1C(=O)O`, for which the Potency result was “inactive”.
With `Cc1nc(N=Nc2cc(S(=O)(=O)O)c3cc([N+](=O)[O-])cc(S(=O)(=O)O)c3c2)c(COP(=O)(O)O)c(C=O)c1O`, the Potency result is “inactive”.
Take `Cn1c(=O)c2[nH]c(C3CCCC3)nc2n(C)c1=O`: the Potency result was “inactive”.
With `C[C@@]1(C2CCCC2)Cc2cc(OCC(=O)O)c(Cl)c(Cl)c2C1=O`, the Potency result is “inactive”.
Consider `N=C(N)SCCN`, for which the Potency entry is “inactive”.
For the compound `COc1ccc(-c2ccc(N)[n+](CCCC(=O)O)n2)cc1`, the Potency entry was “inactive”.
For `CC(N)(Cc1ccc(O)c(O)c1)C(=O)O` (stereo unspecified), the Potency entry was “inactive”.
For the compound `C=C1C[C@@]23CC[C@H]4[C@@](C)(CCC[C@@]4(C)C(=O)OC4OC(CO)C(O)C(O)C4O)[C@@H]2CC[C@]1(OC1OC(CO)C(O)C(O)C1OC1OC(CO)C(O)C(O)C1O)C3` (stereo partly specified), the Potency result is “inactive”.
In the case of `NCCC1CCCC(CCN)N1` (stereo unspecified), the Potency entry was “inactive”.
Consider `C[C@]12C=CC(=O)C=C1CC[C@@H]1C2=CC[C@]2(C)[C@@H](C(=O)CN3CCN(c4cc(N5CCCC5)nc(N5CCCC5)n4)CC3)CC[C@@H]12`, for which the Potency result was “inactive”.
Still for that read-out and setting: the same measure for `O=c1[nH]c(=O)c2nc3ccccc3nc2[nH]1`: “inactive”; for `CCCn1c(=O)c2c(ncn2C)n(CCC)c1=O`: “inactive”; for `CC(=O)NNC(=O)N1Cc2ccccc2Oc2ccc(Cl)cc21`: “inactive”.
In the case of `CCSC(=N)N`, the Potency result was “inactive”.
Turning to `CCc1ccc2c(-c3cccc(Cl)c3)nc(=O)n(CC)c2n1`, the Potency entry is “inactive”.
Regarding `O=C(O)C1=CC(=C(c2ccc(O)c(C(=O)O)c2)c2ccc(O)c(C(=O)O)c2)C=CC1=O`, the Potency result is “inactive”.
Take `Brc1c(Br)c(Br)c2[nH]cnc2c1Br`: the Potency entry was “inactive”.
Still for that read-out and setting: for `NC(Cc1cccc(-c2ccccc2CP(=O)(O)O)c1)C(=O)O` (stereo unspecified) the value was “inactive”; for `COC(=O)C(C)(N)Cc1ccc(O)cc1` (stereo unspecified), “inactive”; for `C=CC1(C)CC(=O)C2(O)C(C)(O1)C(OC(C)=O)C(O)C1C(C)(C)CCC(O)C12C` (stereo unspecified), “inactive”.
Consider `NCCCCN`, for which the Potency result was “inactive”.
Regarding `C[C@@H](NCCc1ccc(O)cc1)[C@@H](O)c1ccc(O)cc1`, the Potency result was “inactive”.
Turning to `NC1C=CC=C(C(=O)O)C1` (stereo unspecified), the Potency result was “inactive”.
For the compound `CCCN(CCc1ccccc1)C1CCc2c(O)cccc2C1` (stereo unspecified), the Potency entry is “inactive”.
In the case of `CC1C(=O)N(C)C(=O)c2nc[nH]c21` (stereo unspecified), the Potency result was “inactive”.
On to `c1ccc(C(NCc2cccnc2)(c2ccccc2)c2ccccc2)cc1`, for which the Potency result was “inactive”.
With `CN(C)CCCc1cc(C(=O)Nc2ccc(-c3ccncc3)cc2)ccc1O`, the Potency result was “inactive”.
The same measure, in the same setting: the same measure for `O=C(O)Cc1ccc(O)c(O)c1`: “inactive”.
With `CC1CCN=C(N)S1` (stereo unspecified), the Potency result was “inactive”.

A short description of another experiment: Cytometry Cell-Based qHTS for Inhibitors of the mTORC1 Signaling Pathway in MEF cells (AID 2668).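 Further: Tsc2-/- p53-/- mouse embryonic fibroblasts stably re-expressing wild-type Tsc2; percent cells positive for phospho-rpS6 Ser235/236 relative to propidium iodide stain.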 The following applies: mTORC1 pathway readout; series mostly up to 38.3 µM. The method in brief: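 Pathway inhibition in WT Tsc2-rescued Tsc2-/-, p53-/- MEFs is measured as the Alexa-488 phospho-rpS6 to propidium iodide intensity ratio after 24 hrs of compound at 37 degree Celsius. PI-stained cell number gives viability.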
Take `O=C(O)C1CN(CCCP(=O)(O)O)CCN1` (stereo unspecified): the Potency entry was “inactive”.
Take `CCCC(=O)NCCc1c2n(c3ccc(OC)cc13)CCCc1ccccc1-2`: the Potency entry was “inactive”.
On to `CN(C)C(=O)/N=N/C(=O)N(C)C`, for which the Potency result was “inactive”.
Still for that read-out and setting: for `C[C@H]1CC2C3CCC4=CC(=O)C=C[C@]4(C)[C@@]3(Cl)[C@@H](O)C[C@]2(C)[C@@]1(O)C(=O)CO` (stereo partly specified) the value was “inactive”.
For the compound `OC[C@H]1O[C@H](n2cnc3c(N[C@H]4CCC[C@@H]4O)ncnc32)[C@H](O)[C@@H]1O`, the Potency entry was “inactive”.
Regarding `Cc1cccc(C)c1OCC(N)C(C)C` (stereo unspecified), the Potency result was “inactive”.
Same read-out and setting: for `N[C@H](C(=O)O)[C@H](Cc1ccccc1)C(=O)O` the value was “inactive”; for `O=c1onc2cnc3ccccc3n12`, “inactive”; for `C=CCn1c(=O)c2c(nc(-c3ccc(S(=O)(=O)O)cc3)n2C)n(C)c1=O`, “inactive”.
Still for that read-out and setting: for `O=C(O)c1cccnc1C(=O)O` the value was “inactive”; for `Cc1nc(N=Nc2cc(S(=O)(=O)O)c3cc([N+](=O)[O-])cc(S(=O)(=O)O)c3c2)c(COP(=O)(O)O)c(C=O)c1O`, “inactive”.
The same measure, in the same setting: the same measure for `Cn1c(=O)c2[nH]c(C3CCCC3)nc2n(C)c1=O`: “inactive”.
Take `C[C@@]1(C2CCCC2)Cc2cc(OCC(=O)O)c(Cl)c(Cl)c2C1=O`: the Potency entry is “inactive”.
As for `N=C(N)SCCN`, the Potency result was “inactive”.
Consider `COc1ccc(-c2ccc(N)[n+](CCCC(=O)O)n2)cc1`, for which the Potency entry is “inactive”.
With `CC(N)(Cc1ccc(O)c(O)c1)C(=O)O` (stereo unspecified), the Potency entry was “inactive”.
Still for that read-out and setting: for `C=C1C[C@@]23CC[C@H]4[C@@](C)(CCC[C@@]4(C)C(=O)OC4OC(CO)C(O)C(O)C4O)[C@@H]2CC[C@]1(OC1OC(CO)C(O)C(O)C1OC1OC(CO)C(O)C(O)C1O)C3` (stereo partly specified) the value was “inactive”.
Take `NCCC1CCCC(CCN)N1` (stereo unspecified): the Potency result was “inactive”.
For `C[C@]12C=CC(=O)C=C1CC[C@@H]1C2=CC[C@]2(C)[C@@H](C(=O)CN3CCN(c4cc(N5CCCC5)nc(N5CCCC5)n4)CC3)CC[C@@H]12`, the Potency entry is “inactive”.
Consider `O=c1[nH]c(=O)c2nc3ccccc3nc2[nH]1`, for which the Potency result is “inactive”.
Regarding `CCCn1c(=O)c2c(ncn2C)n(CCC)c1=O`, the Potency result was “inactive”.
Take `CC(=O)NNC(=O)N1Cc2ccccc2Oc2ccc(Cl)cc21`: the Potency entry is “inactive”.
For `CCSC(=N)N`, the Potency result is “inactive”.
In the case of `CCc1ccc2c(-c3cccc(Cl)c3)nc(=O)n(CC)c2n1`, the Potency entry was “inactive”.
As to `O=C(O)C1=CC(=C(c2ccc(O)c(C(=O)O)c2)c2ccc(O)c(C(=O)O)c2)C=CC1=O`, the Potency result is “inactive”.
For the compound `Brc1c(Br)c(Br)c2[nH]cnc2c1Br`, the Potency result is “inactive”.
Consider `NC(Cc1cccc(-c2ccccc2CP(=O)(O)O)c1)C(=O)O` (stereo unspecified), for which the Potency entry is “inactive”.
On to `COC(=O)C(C)(N)Cc1ccc(O)cc1` (stereo unspecified), for which the Potency result is “inactive”.
For `C=CC1(C)CC(=O)C2(O)C(C)(O1)C(OC(C)=O)C(O)C1C(C)(C)CCC(O)C12C` (stereo unspecified), the Potency result is “inactive”.
Regarding `NCCCCN`, the Potency entry was “inactive”.
As for `C[C@@H](NCCc1ccc(O)cc1)[C@@H](O)c1ccc(O)cc1`, the Potency entry was “inactive”.
For `NC1C=CC=C(C(=O)O)C1` (stereo unspecified), the Potency result was “inactive”.
For the compound `CCCN(CCc1ccccc1)C1CCc2c(O)cccc2C1` (stereo unspecified), the Potency entry is “inactive”.
Still for that read-out and setting: for `CC1C(=O)N(C)C(=O)c2nc[nH]c21` (stereo unspecified) the value was “inactive”; for `c1ccc(C(NCc2cccnc2)(c2ccccc2)c2ccccc2)cc1`, “inactive”.
In the case of `CN(C)CCCc1cc(C(=O)Nc2ccc(-c3ccncc3)cc2)ccc1O`, the Potency result is “inactive”.
`O=C(O)Cc1ccc(O)c(O)c1`: the Potency result was “inactive”.
Turning to `CC1CCN=C(N)S1` (stereo unspecified), the Potency result is “inactive”.

For the origin of these results see PubChem BioAssay (NCATS).
